We go through 39 molecules from PubChem BioAssay.

Each structure is given as a SMILES string. Inconclusive results are not listed. The source made the active and inactive calls. Unless noted, the limit is not given here; nearly all actives have AC50 up to about 26 µM.

One may read the AC50 as the midpoint of the concentration-response curve, whichever way the signal moves.

The first assay is described as follows: EMT-state selective cytotoxicity in co-culture – imaging, PC-3E GFP, TEM4-18 mCherry, primary screen (AID 1345086).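 Also: cells exposed to compound for 72 h before imaging.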 The note with it: PC-3E GFP / TEM4-18 mCherry co-culture, imaging cell counts; measured here: mesenchymal TEM4-18 mCherry cell survival; at 1 µM.
Regarding `OCCN1CCN(CCCN2c3ccccc3Sc3ccc(C(F)(F)F)cc32)CC1`, the normalised cell number was 0.95.
Turning to `NS(=O)(=O)c1cc2c(cc1Cl)NC=NS2(=O)=O`, the normalised cell number came to 0.45.
With `O=C1C(CCS(=O)c2ccccc2)C(=O)N(c2ccccc2)N1c1ccccc1` (stereo not given), the normalised cell number amounted to 1.24.
The molecule `Cc1ccc(-c2cc(C(F)(F)F)nn2-c2ccc(S(N)(=O)=O)cc2)cc1` yielded a normalised cell number of 1.32.
Molecule `CN[C@H]1CC[C@@H](c2ccc(Cl)c(Cl)c2)c2ccccc21` returned a normalised cell number of 1.05.
As for `Cc1ccccc1C(OCCN(C)C)c1ccccc1` (stereo not given), the normalised cell number turned out to be 0.85.
`CCc1nc(N)nc(N)c1-c1ccc(Cl)cc1` showed a normalised cell number of 0.75.
In turn, `COc1cc2nc(N(C)CCCNC(=O)C3CCCO3)nc(N)c2cc1OC` (stereo not given) came in with a normalised cell number of 1.09.
Still for that read-out and setting: in the case of `CN(C)CCOC(c1ccc(Cl)cc1)c1ccccn1` (stereo not given) it was 1.26; in that of `N[C@@H](C(=O)N[C@@H]1C(=O)N2C(C(=O)O)=C(Cl)CS[C@H]12)c1ccccc1`, 1.1; in that of `Nc1ncn([C@@H]2O[C@H](CO)[C@@H](O)[C@H]2O)c(=O)n1`, 0.82.
`NCc1ccc(S(N)(=O)=O)cc1` yielded a normalised cell number of 0.74.
The same measure, in the same setting: in the case of `Cc1ncc([N+](=O)[O-])n1CC(C)O` (stereo not given) it was 0.94; in that of `Cc1ccc(C)c(OCCCC(C)(C)C(=O)O)c1`, 1.03.
Consider `CN1CCCC(n2nc(Cc3ccc(Cl)cc3)c3ccccc3c2=O)CC1` (stereo not given), for which the normalised cell number was determined as 1.03.
For the molecule `NS(=O)(=O)c1cc2c(cc1C(F)(F)F)NC(Cc1ccccc1)NS2(=O)=O` (stereo not given), the normalised cell number is 1.22.
`COC1=CC(=O)C[C@@H](C)[C@]12Oc1c(Cl)c(OC)cc(OC)c1C2=O` returned a normalised cell number of 1.07.
`Cc1cn([C@H]2C[C@H](N=[N+]=[N-])[C@@H](CO)O2)c(=O)[nH]c1=O` returned a normalised cell number of 1.09.
`CN(CCOc1ccc(CC2SC(=O)NC2=O)cc1)c1ccccn1` (stereo not given) gave a normalised cell number of 1.5.
In turn, `COc1ccc(OC)c(C(O)CNC(=O)CN)c1` (stereo not given) showed a normalised cell number of 1.2.
`OC(CCN1CCCC1)(c1ccccc1)C1CCCCC1` (stereo not given) showed a normalised cell number of 1.03.
Molecule `NC(=O)N1c2ccccc2CC(=O)c2ccccc21` gave a normalised cell number of 1.09.
For the molecule `CCCNCC(O)COc1ccccc1C(=O)CCc1ccccc1` (stereo not given), the normalised cell number is 1.41.
As for `C/C=C/C(=O)N(CC)c1ccccc1C`, the normalised cell number was determined as 0.97.
For `CCCCCCNC(=O)n1cc(F)c(=O)[nH]c1=O`, the normalised cell number was found to be 0.75.
`NC(=O)c1cnccn1` came in with a normalised cell number of 1.03.
The molecule `CN(C)CCc1c[nH]c2ccc(C[C@H]3COC(=O)N3)cc12` displayed a normalised cell number of 1.
For `COc1ccccc1OCC(O)COC(N)=O` (stereo not given), the normalised cell number was determined as 1.16.
As for `COC(=O)Nc1nc2ccc(C(=O)c3ccccc3)cc2[nH]1`, the normalised cell number came out at 0.29.
Take `CCn1cc(C(=O)O)c(=O)c2cc(F)c(N3CCN(C)CC3)cc21`: the normalised cell number stood at 1.38.
For `Cn1cnc([N+](=O)[O-])c1Sc1ncnc2nc[nH]c12`, the normalised cell number is 1.11.
Consider `c1ccc2[nH]c(-c3cscn3)nc2c1`, for which the normalised cell number worked out at 1.16.
Still for that read-out and setting: the result for `Cc1onc(-c2c(Cl)cccc2Cl)c1C(=O)N[C@@H]1C(=O)N2[C@@H]1SC(C)(C)[C@@H]2C(=O)O` reads 1.67.
On to `Clc1ccc2c(c1)C(N1CCNCC1)=Nc1ccccc1O2`, for which the normalised cell number was 0.27.
Turning to `CO[C@@]1(NC(=O)Cc2cccs2)C(=O)N2C(C(=O)O)=C(COC(N)=O)CS[C@@H]21`, the normalised cell number was determined as 1.09.
On the same count and under the same terms, the result for `CCc1cccc2c3c([nH]c12)C(CC)(CC(=O)O)OCC3` (stereo not given) reads 1.03; that for `CC(C)(C)NCC(O)COc1cccc2c1C[C@H](O)[C@H](O)C2` (stereo not given in full), 1.1.
On the same count and under the same terms, the result for `O=S(=O)(O)CCS` reads 1.09; that for `O=c1[nH]cc(F)c(=O)[nH]1`, 0.77.

The next assay is described as follows: viability loss in pontine glioma line – cell-based, SU-DIPG-XVII, MIPE5.0, CellTiter-Glo, qHTS, dose response (AID 1347060).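 As to AC50: cells exposed to compound for 48 hours before viability readout.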 The note with it: CellTiter-Glo ATP luminescence.
With `OCCN1CCN(CCCN2c3ccccc3Sc3ccc(C(F)(F)F)cc32)CC1`, the concentration at half-maximal activity (AC50) was 10.5 µM (active).
Regarding `NS(=O)(=O)c1cc2c(cc1Cl)NC=NS2(=O)=O`, the result was inactive.
On to `CCc1nc(N)nc(N)c1-c1ccc(Cl)cc1`, for which the AC50 is 3.72 µM (active).
Take `Nc1ncn([C@@H]2O[C@H](CO)[C@@H](O)[C@H]2O)c(=O)n1`: the concentration at half-maximal activity (AC50) was 1.48 µM (active).
In the case of `Cc1ncc([N+](=O)[O-])n1CC(C)O` (stereo not given), the outcome was inactive.
Turning to `Cc1ccc(C)c(OCCCC(C)(C)C(=O)O)c1`, the molecule was classed as inactive.
On to `CN(CCOc1ccc(CC2SC(=O)NC2=O)cc1)c1ccccn1` (stereo not given), for which the molecule was called inactive.
For `CCCNCC(O)COc1ccccc1C(=O)CCc1ccccc1` (stereo not given), the outcome was inactive.
`C/C=C/C(=O)N(CC)c1ccccc1C`: the call was inactive.
On the same count and under the same terms, the result for `CCCCCCNC(=O)n1cc(F)c(=O)[nH]c1=O` reads “inactive”.
Take `COC(=O)Nc1nc2ccc(C(=O)c3ccccc3)cc2[nH]1`: the AC50 was 0.0934 µM (active).
`CCn1cc(C(=O)O)c(=O)c2cc(F)c(N3CCN(C)CC3)cc21`: the result was inactive.
For the molecule `O=S(=O)(O)CCS`, the outcome was inactive.

The nature of another assay: viability loss in pontine glioma line – cell-based, SU-DIPG-XIII, MIPE4.0, CellTiter-Glo, qHTS, dose response (AID 1347061; cut-off not given, nearly all actives have AC50 up to about 37 µM;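 also: cells exposed to compound for 48 hours before readout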). The note with it: CellTiter-Glo ATP luminescence. A general note: ATP-based viability assays read luminescence as a measure of living cells.
Regarding `Cc1ccccc1C(OCCN(C)C)c1ccccc1` (stereo not given), the outcome was inactive.
As to `CCc1nc(N)nc(N)c1-c1ccc(Cl)cc1`, the call was inactive.
Same read-out and setting: in the case of `COc1cc2nc(N(C)CCCNC(=O)C3CCCO3)nc(N)c2cc1OC` (stereo not given) it was “inactive”; in that of `N[C@@H](C(=O)N[C@@H]1C(=O)N2C(C(=O)O)=C(Cl)CS[C@H]12)c1ccccc1`, “inactive”; in that of `NC(=O)N1c2ccccc2CC(=O)c2ccccc21`, “inactive”.
As to `NC(=O)c1cnccn1`, the AC50 was 18.7 µM (active).
Take `CN(C)CCc1c[nH]c2ccc(C[C@H]3COC(=O)N3)cc12`: the call was inactive.
For `COc1ccccc1OCC(O)COC(N)=O` (stereo not given), the molecule was classed as inactive.
As for `COC(=O)Nc1nc2ccc(C(=O)c3ccccc3)cc2[nH]1`, the AC50 is 18.7 µM (active).
For the molecule `c1ccc2[nH]c(-c3cscn3)nc2c1`, the call was inactive.
Still for that read-out and setting: the result for `Clc1ccc2c(c1)C(N1CCNCC1)=Nc1ccccc1O2` reads “inactive”.
With `CCc1cccc2c3c([nH]c12)C(CC)(CC(=O)O)OCC3` (stereo not given), the call was inactive.
Consider `O=c1[nH]cc(F)c(=O)[nH]1`, for which the call was inactive.
